Counter-ions that a name gives are not always drawn. Over roughly 2,000 compounds, “fractional viability relative to vehicle” has its median near 0.92; the lowest 2% begin near 0.11. Shown is part of a subset that was picked to be rich in the lowest values.
Tested on: TYKNU
Test: fractional viability relative to vehicle; TYKNU is a high-grade serous ovarian cancer line; higher = less growth inhibition
Settings: 72 h, genotype: OPA1 knockout (sgOPA1 #2)
Outline: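 Drug treatment lasted 72 h, with cells grown at 37 °C in 5% CO2 in RPMI 1640 supplemented with 10% FBS. Beforehand, TYKNU control cells or their lentiCRISPRv2 knockout derivatives had been seeded at 500 cells per well into drug-stamped 384-well plates carrying a ~2100-compound library at 2 or 10 μM, in duplicate. Viability came from Cell Titer Glo luminescence, with averaged duplicate treatment wells normalised to duplicate control wells in the same plate position.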

Row | Structure (SMILES) | fractional viability (2uM) | fractional viability (10uM)
1 | CCOc1ccccc1-n1c(C(C)N2CCN(C(=O)COc3ccc(Cl)cc3)CC2)nc2ccccc2c1=O (stereo not given) [Erastin] | 0.45 | 0.0976
2 | C[C@@H]1CC[C@@]2(OC1)O[C@H]1C[C@H]3[C@@H]4CC=C5C[C@@H](O[C@@H]6O[C@H](CO)[C@@H](O[C@@H]7O[C@@H](C)[C@H](O)[C@@H](O)[C@H]7O)[C@H](O)[C@H]6O[C@@H]6O[C@@H](C)[C@H](O)[C@@H](O)[C@H]6O)CC[C@]5(C)[C@H]4CC[C@]3(C)[C@H]1[C@@H]2C [Dioscin] | 0.289 | 0.0918
3 | Cc1sc2c(c1C)C(c1ccc(Cl)cc1)=N[C@@H](CC(=O)Nc1ccc(O)cc1)c1nnc(C)n1-2 | 0.634 | 0.619
4 | CC(=O)O[C@H]1C[C@@H]2CC[C@@H]3[C@H](CC[C@@]4(C)[C@H]3C[C@H]([N+]3(C)CCCCC3)[C@@H]4OC(C)=O)[C@@]2(C)C[C@@H]1[N+]1(C)CCCCC1 [Pancuronium dibromide] | 1 | 0.976
5 | CC(C)NCC(O)c1ccccc1Cl (stereo not given) [Clorprenaline HCl] | 0.911 | 0.968
6 | C[C@]12N[C@H](Cc3ccccc31)c1ccccc12 [MK-801 (Dizocilpine)] | 1.04 | 0.956
7 | C=CC[C@]1(O)CC[C@H]2[C@@H]3CCC4=CC(=O)CCC4=C3C=C[C@@]21C [Altrenogest] | 0.97 | 0.84
8 | CCCN1C[C@H](CSC)C[C@@H]2c3cccc4[nH]cc(c34)C[C@H]21 [Pergolide mesylate] | 0.978 | 0.96
9 | CCCN1CCO[C@@H]2c3cc(O)ccc3OC[C@H]21 | 0.95 | 1.01
10 | C1=C2CCCN[C@H]2[C@@H]2C[C@H]1[C@H]1CCCCN1C2 [Aloperine] | 1.02 | 0.89
11 | Cc1cc(SCc2sc(-c3ccc(C(F)(F)F)c(F)c3)nc2C)ccc1OCC(=O)O | 0.824 | 0.75
12 | O=C(O[C@H]1C[N+]2(CCCOc3ccccc3)CCC1CC2)C(O)(c1cccs1)c1cccs1 [Aclidinium Bromide] | 0.952 | 0.927
13 | CCNC(=O)C[C@@H]1N=C(c2ccc(Cl)cc2)c2cc(OC)ccc2-n2c(C)nnc21 | 0.715 | 0.794
14 | Cc1cccc(C)c1NC1=NCCCS1 [Xylazine HCl] | 0.823 | 0.79
15 | CC[C@@H]1/C=C/C=C/C[C@H](C)[C@H](O)[C@](C)(O)C(=O)[C@H](C)[C@@H](O)[C@H](C)C(=O)[C@H](C)[C@@H](O)[C@H](C)/C=C/C(=O)O[C@H]2[C@@H](C)[C@@H](CC1)O[C@@]1(CC[C@@H](C)[C@@H](C[C@H](C)O)O1)[C@@H]2C [Oligomycin A] | 1.01 | 0.871
16 | c1cc2c(cc1[C@H]1OC[C@H]3[C@@H]1CO[C@@H]3c1ccc3c(c1)OCO3)OCO2 [Sesamin] | 1.06 | 0.894
17 | CC1(C)CC(O)CC(C)(C)N1[O] [Tempol] | 0.982 | 1.06
18 | CN1CCC(c2c[nH]c3ccc(O)cc23)CC1 | 0.838 | 0.922
19 | COc1ccc(C(CN(C)C)C2(O)CCCCC2)cc1 (stereo not given) [Venlafaxine] | 1.21 | 1
20 | O=C(Oc1ccc([N+](=O)[O-])cc1)N1CCC(C(O)(c2ccc3c(c2)OCO3)c2ccc3c(c2)OCO3)CC1 | 0.994 | 0.739

Row | Structure (SMILES) | fractional viability (2uM) | fractional viability (10uM)
21 | CN[C@@H]1C[C@H]2O[C@@](C)([C@@H]1OC)n1c3ccccc3c3c4c(c5c6ccccc6n2c5c31)C(=O)NC4 [Staurosporine] | 0.264 | 0.0922
22 | C[C@H]1CCC/C=C/[C@@H]2C[C@H](O)C[C@H]2[C@H](O)/C=C/C(=O)O1 [Brefeldin A] | 0.269 | 0.277
23 | COc1cc(OC)c(OC)cc1C=O [Asaraldehyde] | 1.16 | 1.15
24 | CN1[C@@H]2C[C@@H](OC(=O)[C@H](CO)c3ccccc3)C[C@H]1[C@@H]1O[C@@H]12 [Scopolamine HBr] | 1.29 | 0.892
25 | CN1[C@@H]2CC(O)C[C@H]1[C@@H]1O[C@@H]12 (stereo not given in full) [Scopine] | 0.96 | 0.768
26 | Nc1nc(N)nc(NC2CC2)n1 [Cyromazine] | 1.01 | 0.994
27 | CC(=O)Nc1ccc(OC[C@](C)(O)C(=O)Nc2ccc([N+](=O)[O-])c(C(F)(F)F)c2)cc1 [Andarine] | 1.18 | 1.18
28 | CC(C)=CCC[C@]1(C)C=Cc2c(O)c3c(c(CC=C(C)C)c2O1)O[C@]12C(=C[C@@H]4C[C@H]1C(C)(C)O[C@@]2(C/C=C(/C)C(=O)O)C4=O)C3=O [Gambogic Acid] | 0.0971 | 0.0282
29 | O=C1CC[C@@]2(O)[C@H]3Cc4ccc(O)c5c4[C@@]2(CCN3CC2CC2)[C@H]1O5 [Naltrexone HCl] | 1.07 | 1.12
30 | [O-][n+]1ccccc1[S-].[O-][n+]1ccccc1[S-].[Zn+2] [Zinc Pyrithione] | 0.0671 | 0.0336
31 | CN1CCN(c2nc3ccccc3nc2Cl)CC1 | 1.15 | 0.988
32 | COC[C@H]1OC(=O)c2coc3c2[C@@]1(C)C1=C(C3=O)[C@@H]2CCC(=O)[C@@]2(C)C[C@H]1OC(C)=O [Wortmannin] | 0.744 | 0.149
33 | C[N+]1(C)[C@@H]2C[C@@H](OC(=O)[C@H](CO)c3ccccc3)C[C@H]1[C@@H]1O[C@@H]12 [Methscopolamine] | 0.982 | 0.966
34 | CC1=C(O)C(=O)C=C2C1=CC=C1[C@@]2(C)CC[C@@]2(C)[C@@H]3C[C@](C)(C(=O)O)CC[C@]3(C)CC[C@]12C [Celastrol] | 0.123 | 0.0841
35 | C=CCN1CC[C@]23c4c5ccc(O)c4O[C@H]2C(=O)CC[C@@]3(O)[C@H]1C5 [Naloxone HCl] | 0.816 | 0.957
36 | O=[N+]([O-])/C=C/c1ccc2c(c1)OCO2 | 0.477 | 0.113
37 | C[C@H]1CNCCc2ccc(Cl)cc21 [Lorcaserin HCl] | 1.04 | 1.02
38 | CCN1CCN(C(=O)Cc2ccc(Nc3ncc(F)c(Nc4ccc(C(=O)Nc5ccccc5Cl)cc4)n3)cc2)CC1 [Aurora A Inhibitor I] | 1.03 | 0.0801
39 | CN1c2ccccc2C(NCCCCCCC(=O)O)c2ccc(Cl)cc2S1(=O)=O (stereo not given) [Tianeptine sodium] | 1.15 | 1.02
40 | Cn1c(CCCC(=O)O)nc2cc(N(CCCl)CCCl)ccc21 [Bendamustine HCl] | 1.1 | 1.11
